Compounds with a hit are over-represented: about 3.3% of the library has one in this group of screens.
AmpC no deterg: AmpC beta-lactamase inhibition without detergent; P00811; AmpC nitrocefin hydrolysis, absorbance 480 nm, 0.0001% Triton; Potency, µM (top dose mostly 57.1 µM), for the others: top-dose activity change, negative = inhibition, actives largely listed as inhibitors; actives 0.52% (n = 330,000); AID 485341;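 also: plate controls were no compound for no effect and no enzyme for full effect; nearly all actives have a fitted effect of over 20% in size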
Target sequence (P00811 whole entry, looked up): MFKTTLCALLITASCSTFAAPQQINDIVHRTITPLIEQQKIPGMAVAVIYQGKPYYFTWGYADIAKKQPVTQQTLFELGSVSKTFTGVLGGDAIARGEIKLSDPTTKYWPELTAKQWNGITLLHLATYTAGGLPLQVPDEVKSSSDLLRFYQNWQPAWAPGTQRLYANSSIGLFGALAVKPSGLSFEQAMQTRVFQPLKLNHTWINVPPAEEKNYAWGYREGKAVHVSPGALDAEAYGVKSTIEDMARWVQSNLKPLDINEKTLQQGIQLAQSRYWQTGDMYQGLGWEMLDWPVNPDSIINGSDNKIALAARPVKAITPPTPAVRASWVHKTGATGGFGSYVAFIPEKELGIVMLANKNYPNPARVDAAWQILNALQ
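20 mM phosphate pH 7.0 + 0.01% (detergent screen) or 0.0001% Triton X-100; 5.3 nM AmpC reagent; cpd preinc 15 min RT; nitrocefin (800 uM stock) to start; A480 q20 s × 4 min; Activity was normalised to no-enzyme and no-compound control wells.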
AmpC inh detg: blocks E. coli AmpC beta-lactamase in detergent assay; P00811; AmpC hydrolysis of nitrocefin, absorbance 480 nm, 0.01% Triton; Potency, µM (doses to about 114 µM), inactives show at the highest dose activity change, negative = inhibition, actives largely listed as inhibitors; actives 0.041% (n = 370,000);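 also: 0% = no-compound wells and -100% = no-enzyme wells; nearly all actives have a fitted effect of over 25% in size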
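20 mM phosphate pH 7.0 + 0.01% (detergent screen) or 0.0001% Triton X-100; 5.3 nM AmpC reagent; cpd preinc 15 min RT; nitrocefin (800 uM stock) to start; A480 q20 s × 4 min; Activity was normalised to no-enzyme and no-compound control wells.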
Sm TGR block: S. mansoni TGR enzyme inhibition | AID 485364 | purified TGR, DTNB reduction, TNB absorbance 405 nm | Q962Y6 | Potency, µM (doses to about 114 µM), for the others: at the highest dose activity change, negative = inhibition, most hits filed as inhibitors | actives 3% (n = 360,000); also: nearly all actives have a fitted effect of over 60% in size
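First, TGR (20 nM dispensed) and NADPH were mixed with compound. Second, a 15 min room-temperature incubation followed. Third, further NADPH and then DTNB were added to start the reaction. Finally, TNB absorbance was monitored kinetically.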
* marks the source's active call; other numbers are inactive results; u = inconclusive; x = no result given; [ ] = remark or other dose. Calls follow the shape of the dose curve; as a rule, active = well fitted curve in the direction sought with a large enough effect; inconclusive = small, poorly fitted or top-dose-only effect, or another doubt; inactive = no such curve, though single readings can be large; an effect the other way counts as inactive or inconclusive. Unless noted, % is scaled to controls: 0 for no effect and ±100 for the full control effect; potency is read from the fitted curve at half-maximal effect.

SMILES	AmpC no deterg	AmpC inh detg	Sm TGR block
COc1ccc(C(c2c(O)nc(SC)n(C)c2=O)c2c(O)nc(SC)n(C)c2=O)cc1O	-31.5%	7.4%	12.6µM*
O=C(OCC(=O)N1CCN(C(=O)c2ccco2)CC1)c1cc(-c2ccco2)nc2ccccc12	19.8%	u	5.01µM*
CCOCCc1c(O)nc(SCCOc2ccc(C)c(C)c2)[nH]c1=O	-30.3%	-0.7%	-6.0%[57.1 µM]
CCN=c1scc(C)n1/N=C/c1ccc(O)c(O)c1O	10µM*	-3.3%	20µM*
CC(=O)Nc1sc(N/N=C/c2ccc(C)cc2)nc1-c1ccc(C)cc1	8.3%	2.1%	-12.8%
C(=C\c1ccco1)/c1nc2ccccc2[nH]1	-45.9%	-1.8%	3.16µM*
O=C(Cc1ccsc1)NNC(=O)c1ccccc1O	-24.1%	0.0%	1.4%
COc1ccccc1NC(=O)Cn1ccn(-c2cc(C)cc(C)c2)c(=O)c1=O	x	15.8%	0.0%
Cc1cccc(NC(NC(=O)c2ccccn2)C(Cl)(Cl)Cl)c1 (stereo unspecified)	-7.1%	-0.6%	1.1%
O=C(CCl)NC(=O)NC12CC3CC(CC(C3)C1)C2	-19.9%	u	8.91µM*
CCSc1nnc(NC(=O)C(C(F)(F)F)C(F)(F)F)s1	-31.7%	-1.6%	39.8µM*
CCc1ccc(S(=O)(=O)NCCc2cn3ccsc3n2)cc1	x	-2.2%	-6.2%
Clc1ccc(C2CC(c3ccccc3)Nc3ncnn32)cc1 (stereo unspecified)	1.26µM*	u	-21.5%
COc1ccc(C2C(C(=O)c3ccco3)=C(O)C(=O)N2Cc2cccnc2)cc1OC (stereo unspecified)	-11.8%	5.7%	5.2%
CC(=O)C1=C(C)OC(N)=C(C#N)C1c1cc2cc(C)c(C)cc2nc1Cl (stereo unspecified)	0.316µM*	0.7%	0.1%
CCc1ccccc1NC(=O)c1ccccc1Sc1ccc([N+](=O)[O-])cc1Cl	-37.4%	-18.9%	-12.2%
CSCCC(NC(=O)COc1ccccc1)C(=O)NCCOc1ccccc1 (stereo unspecified)	-1.2%	6.0%	-19.3%
N#CCc1c(C#N)c(N)nc(Nc2ccccc2)c1C#N	-25.8%	4.3%	20µM*
COc1cc(-c2cc(OC)c3c(C)oc(C)c3c(=O)c2)ccc1OC(=O)c1ccccc1F	x	22.0%	-1.3%
Cc1oc2ncn(C)c(=O)c2c1C(=O)NCCCN1CCCC(C)C1 (stereo unspecified)	x	3.2%	-0.3%
CN(C)CCn1c(=O)n(Cc2ccco2)c(=O)c2c3c(sc21)CCCCC3	117.3%	-2.6%	7.1%
COc1cccc(NC(=O)CC2C(=O)OCCN2Cc2ccccc2)c1 (stereo unspecified)	x	6.4%	-35.8%
CC(=O)NC(CCS(C)(=O)=O)C(=O)Nc1ccc(Cl)c(Cl)c1 (stereo unspecified)	-6.0%	u	5.2%
Cc1ccc(Nc2cnn(C34CC5CC(CC(CC(=O)O)(C5)C3)C4)c(=O)c2Cl)cc1C	-13.1%	u	-0.7%
COC(=O)Cc1ccc(NC(=S)NC2CC2)cc1	-12.6%	3.2%	44.7µM*
SMILES	AmpC no deterg	AmpC inh detg	Sm TGR block
CCC1(C)Cc2c(sc3c2c2ncnn2c2nnc(SCC(=O)NCc4ccco4)n32)CO1 (stereo unspecified)	1.5%	-19.5%	44.7µM*
Cc1ccc(NC(=O)CCl)c(C)c1	-35.6%	8.3%	25.1µM*
CCc1nc(SCC(=O)N2CCN(C(=O)c3ccco3)CC2)c2c3c(sc2n1)CCCC3	-0.4%	u	-22.3%
CC/C(=N\NC(=O)CSCc1ccccc1Cl)c1ccc2c(c1)OCCO2	-10.5%	u	6.8%
CC[C@@H]1C=C(C)C[C@H](C)C[C@H](OC)[C@H]2O[C@@](O)(C(=O)C(=O)N3CCCC[C@H]3C(=O)O[C@H](/C(C)=C/[C@@H]3CC[C@@H](O)[C@H](OC)C3)[C@H](C)[C@@H](O)CC1=O)[C@H](C)C[C@@H]2OC	273.0%	u	-3.2%
CCOc1ccccc1NC(=O)Cc1coc2c(C)c(C)ccc12	x	-0.7%	-6.8%
COc1ccc(OC)c(N(CC(=O)NCc2ccccc2)S(=O)(=O)c2ccc(OC)c(OC)c2)c1	-10.2%	1.8%	25.1µM*
O=C(OCn1ncc(Cl)c(Cl)c1=O)c1ccc(C(F)(F)F)cc1	-13.3%	u	0.0%
CC(=O)Nc1ccc(NC(=O)C(C)Oc2ccc(Cl)cc2Cl)cc1 (stereo unspecified)	6.8%[2.29 µM]	-2.3%	-0.5%
CC1(C)CC(CCNC(=O)c2ccco2)CC(C)(C)N1	-2.1%	1.2%	-0.5%
COc1cccc(NC(=O)CN(C)C(C)C(=O)N2CCCCC2)c1 (stereo unspecified)	-2.7%	x	x

Screening results: PubChem, National Center for Advancing Translational Sciences (NCATS)
